Out of some 6,200 compounds screened, about 2,900 (47%) were called active. So high a share suggests a set chosen from earlier hits. Some of the results follow. A number with no mark means an inactive call. Rule as the data show it: active = inhibition above about 50%; inactive = the rest.
test: Mycobacterium tuberculosis growth inhibition, primary screen (AID 1259343); conditions: inhibition: at 10 µM, hits give high values; outcome: 10 uM

Structure (SMILES) | inhibition
O=S(=O)(Nc1ccc(F)c(Cl)c1)c1ccc(Cl)s1 | 52.7% (active)
COC(=O)c1ccc(COc2ccc(C3C4=C(Nc5nnnn53)C(C(C)(C)C)CCC4)cc2)cc1 (stereo unspecified) | 88.6% (active)
COC1CCN(c2ccc(-c3nc(CCCc4ccccc4)no3)cn2)CC1 | 51.1% (active)
O=S(=O)(Nc1ccc(F)c(F)c1)c1ccc(Cl)c(Cl)c1 | 17.1%
Cc1ccc(CC(SCc2ccccc2)C(=O)O)cc1C (stereo unspecified) | 57.4% (active)
C=CCN1C(=O)C(=O)N(CC2CCCCC2)C1=O | 43.2%
O=C(O)C1Nc2ccc(Br)cc2C2C=CCC12 (stereo unspecified) | 84.2% (active)
CCOc1ccc(C(=O)Nc2cc(C)nn2-c2nc(C)c(CC)c(=O)[nH]2)cc1OCC | -21.9%
COc1ccc(CNC(=O)c2ccc(-c3cccc(Cl)c3)s2)cc1 | 54.9% (active)
Cc1c(C#N)c2nc3ccccc3n2c(=O)/c1=C/Nc1ccc(F)cc1 | -33.8%
COC(=O)C(C)OC(=O)c1c[nH]c2cc(Br)c(Br)cc12 (stereo unspecified) | 24.9%
S=c1nnc2c3ccccc3[nH]c2n1CCc1ccccc1 | 18%
CCc1nc2sc3c(NCC4CCCO4)ncnc3c2c2c1CCCC2 (stereo unspecified) | 57.2% (active)
COc1cccc(OCCN2CCN(c3ncnc4sc5c(c34)CCCC5)CC2)c1 | 36.6%
COc1ccc(-c2cnoc2-c2ccc(OC)cc2O)cc1 | -32.9%
O=C(CC1Cc2ccccc2C1)N1CCC2(CCc3ccccc32)C1 (stereo unspecified) | 31.8%
CCOC(=O)c1sc(N)c(C(=O)OC)c1C | -1.92%
Cc1ccc(NS(=O)(=O)c2ccc(Cl)cc2F)c(Cl)c1 | 73% (active)
CCOC(=O)NC(O)C(F)(F)C(F)(F)C(F)(F)C(F)(F)C(F)(F)C(F)F (stereo unspecified) | 27.7%
Cc1cn2nc(Sc3ccc4c(c3)OCCCO4)sc2n1 | 33.4%
CCOc1ccc(C(=O)Nc2cc(C)nn2-c2nc(C)cc(=O)[nH]2)cc1 | 102% (active)
Cc1nc(-n2nc(C3CC3)cc2NC(=O)c2ccccc2Cl)[nH]c(=O)c1C | 80.4% (active)

Structure (SMILES) | inhibition
Cc1nc(Cc2nnc(SCC(=O)c3ccc(Cl)s3)o2)cs1 | 9.62%
O=S(=O)(c1cc(Br)ccc1Br)N1CCC1c1ccccc1 (stereo unspecified) | 77.1% (active)
Brc1cc2c(cc1Cn1nnc(-c3cccs3)n1)OCO2 | -19.9%
Cc1cc(NC(=O)c2ccccc2)n(-c2nc3c(c(=O)[nH]2)CCC3)n1 | -26.4%
Cc1nc(N2CCNC(=O)C2)c2c(CC(C)C)csc2n1 | -15.6%
O=C(COC(=O)c1cc2c(s1)CCC2)NCCN1C(=O)CSC1=O | 71.9% (active)
Cc1cc(C)c(Cn2ccnc2CN(C(=O)c2ccc(F)cc2)C2CC2)c(C)c1 | 51.5% (active)
Cc1cc(C(=O)NCCc2ccccc2)n2nc(-c3ccccc3)cc2n1 | 81.8% (active)
O=C(NCCc1cccc(Cl)c1)N1CCc2ccccc2C1 | 83.4% (active)
COc1cc(C(=O)NS(=O)(=O)c2ccc(Cl)cc2)ccc1OC(C)C | 28.1%
Fc1cccc(CN2CCN(Cc3ccc(-c4ccccc4)nc3)CC2)c1 | 27.7%
O=c1cc(-c2ccc(F)cc2)[nH]n1-c1nc2ccccc2[nH]1 | 75.6% (active)
O=C(c1ccc(Cl)cc1Cl)N1CCCC(OCc2ccccc2Cl)C1 (stereo unspecified) | 20.5%
CCC(=O)Nc1cc(-c2cccs2)nn1-c1nc(C)cc(=O)[nH]1 | 99.9% (active)
O=C(NCC1CC1)N1Cc2ccccc2C(c2ccccc2)C1 (stereo unspecified) | 8.6%
CNC(=O)NC(=O)C(C)Sc1nnc(Nc2ccc(C)cc2)s1 (stereo unspecified) | 54.2% (active)
CC(=O)Nc1ccc(Sc2ncnc3sccc23)cc1 | 0.26%
CCCS(=O)(=O)N1CCc2[nH]c3ccc(F)cc3c2C1 | 22.7%
CC(=NN=c1sc2ccccc2n1C)c1ccco1 | 1.85%
COc1ccc(C=C2SC(=S)NC2=O)cc1F | 86.7% (active)
CCc1cccc2c(C(=O)CSc3nnc(-c4cccnc4)o3)c[nH]c12 | 63.8% (active)
CC(=NNC(=O)c1ccoc1C)c1ccc2c(c1)Nc1ccccc1S2 | 75.1% (active)

Structure (SMILES) | inhibition
N#CC1(C(=O)Nc2nc(-c3cccc(C(F)(F)F)c3)cs2)CCCC1 | 55.5% (active)
Cc1cc(C)n(-c2nc3c(c(=O)n2CC(=O)NC2CCCC2)CCCC3)n1 | 88.4% (active)
Clc1cccc(C2Nc3cccc4cccc(c34)N2)c1Cl | 97.7% (active)
O=c1cc2c(nn1Cc1ccc(Br)cc1F)CCCC2 | -5.6%
O=C(c1cc(COc2ccc3c(c2)CCCC3)on1)N1CCCN(c2ncccn2)CC1 | 71.4% (active)
COc1ccc(C(N)c2csc(Nc3nncc4ccccc34)n2)cc1 (stereo unspecified) | 57.6% (active)
CC(C)(C)c1ccc(-c2ccnc3nc(N4CCN(C(=O)c5ccc([N+](=O)[O-])o5)CC4)nn23)cc1 | 74.3% (active)
CCOc1ccc(OCCCOc2ccccc2OC)cc1 | 9.51%
CC(C)CNC(=O)c1cn(Cc2ccc(F)cc2)nc1OCc1ccc(F)cc1 | 13.6%
CC(C)(C)OC(=O)NNC(=O)C=Cc1ccco1 | -8.19%
COc1cccc(-c2ccc(NC(=O)C3CCCN(C(=O)c4cnsn4)C3)cc2)c1 (stereo unspecified) | inactive
CC(C)(C)c1ccc2c(c1)CC(CNC(=O)/C=C/c1ccccc1)O2 (stereo unspecified) | 27.2%
Nc1ccccc1Cc1ccc(O)cc1 | 30.5%
Fc1ccc(NC(=S)NC2CCCCC2)c(F)c1F | 18.1%
CCC(=O)c1ccc(O)c(CC=C(C)C)c1 | 20.6%
Cc1cc(NC(=O)Cc2ccccc2)n(-c2nc(C)c(C)c(=O)[nH]2)n1 | 99.4% (active)
COc1cccc(C=CC(=O)c2cccc(N3CCOCC3)c2)c1 | 44.4%
CCC(C)NC(=O)Cc1csc(SCc2ccc(C)cc2)n1 (stereo unspecified) | -14.8%
OC(c1ccc(Cl)cc1)c1ncc(-c2cccc(F)c2)[nH]1 (stereo unspecified) | 8.73%
N#Cc1ccc(Nc2ccc(Cl)cc2)cc1 | 3.65%
Oc1cccc(-c2cc(C3CCN(Cc4ccc5nonc5c4)C3)ccn2)c1 (stereo unspecified) | 14.6%
S=c1nc[nH]c2c1nnn2Cc1ccc(Cl)cc1 | 78.3% (active)
